# From PubChem BioAssay (NCI)
# The panel holds about 83,000 compounds, 20% with a hit somewhere; the sample as a whole holds those more often.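 For each line, cells grew in 96-well plates with the test compound present at a single concentration for 48 hours.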 Values without a mark were called inactive. Calls of active or inactive are those of the source. How the source made its calls: active means growth percent below 10; inactive means the rest.
# Columns and labels:
# Assay in all cases: NCI-60 one-dose screen, 48 h (100 = growth as untreated, 0 = no growth, -100 = all killed)
# Details in all cases: 10 µM unless noted
# [1] = test system: HCT-15 colon
# [2] = test system: HT29 colon
# [3] = test system: SNB-75 CNS
# [4] = test system: SNB-19 CNS
# [5] = test system: U251 CNS
# [6] = test system: PC-3 prostate
# [7] = test system: UACC-62 melanoma
# [8] = test system: LOX IMVI melanoma
# [9] = test system: SK-MEL-28 melanoma
# [10] = test system: SK-MEL-2 melanoma
# [11] = test system: EKVX NSCLC
# [12] = test system: SN12C renal
# [13] = test system: UO-31 renal
# [14] = test system: TK-10 renal
# [15] = test system: ACHN renal
# [16] = test system: CAKI-1 renal
# [17] = test system: A498 renal
# [18] = test system: CCRF-CEM leukemia
# [19] = test system: MOLT-4 leukemia
# [20] = test system: SK-MEL-5 melanoma
Compound,growth [1],growth [2],growth [3],growth [4],growth [5],growth [6],growth [7],growth [8],growth [9],growth [10],growth [11],growth [12],growth [13],growth [14],growth [15],growth [16],growth [17],growth [18],growth [19],growth [20]
COc1cc(/C=C/c2cc(/C=C/c3ccc(O)c(OC)c3)n(-c3ccccc3)c(=O)n2)ccc1O,80.8%,-13% (active),56.9%,76.2%,56.1%,70.4%,69.9%,61%,78.8%,79.5%,71.4%,71.4%,58.6%,113%,81.1%,83.7%,108%,28.5%,31.5%,
COc1cc2c(cc1-c1c(C)noc1C)ncc1nc(C3CCC(F)(F)CC3)n([C@@H](C)COC(F)F)c12,13.4%,18.7%,23.4%,53.4%,50.5%,36.7%,20.2%,11%,47.3%,71.4%,43.4%,58.5%,3.65% (active),27.1%,36.5%,24.3%,-12.5% (active),50.8%,41.4%,
COc1cc(/C=C/c2cc(/C=C/c3ccc(O)c(OC)c3)n(-c3ccc(Cl)cc3)c(=O)n2)ccc1O,85.4%,-5.09% (active),69.7%,91%,75.5%,77.3%,80.6%,61.6%,81.6%,92.6%,78.1%,80.8%,64.9%,118%,83.1%,92.9%,102%,44.2%,43%,
COc1ccc(C2NC(=O)Nc3ccccc32)c(OC)c1 (stereo unspecified),100%,108%,68.7%,99.1%,99.7%,82.2%,,103%,,102%,97%,95.3%,78.3%,95.5%,99.4%,93%,,101%,95.5%,96%
CCCCCCCCNc1cccc2c1C(=O)c1ccccc1C2=O,107%,89.7%,98.3%,96.4%,110%,104%,96%,105%,114%,108%,109%,97.6%,92.2%,98.3%,111%,98.3%,,112%,90.5%,
CC(=O)Nc1cc(F)cc(C(F)(F)F)c1Cl,102%,101%,83.2%,106%,105%,95.7%,102%,92.1%,101%,105%,98%,105%,92.8%,104%,,91.5%,100%,102%,105%,
O=C(Nc1ccc(/C=C2\SC(=O)N(Cc3ccc(OC(F)(F)F)cc3)C2=O)cc1)c1ccc(Cl)c([N+](=O)[O-])c1,72.5%,11.3%,85.5%,36.8%,-18.8% (active),9.15% (active),94.4%,73.1%,95.5%,92.6%,91.1%,81.6%,67.9%,,89.3%,85.7%,82.2%,77%,78.4%,
Oc1cccc2ccc(N/N=C/c3cc(CN4CCCCC4)c(O)c4ncccc34)nc12,20.6%,14.7%,27.4%,19.9%,-1.42% (active),5.8% (active),8.94% (active),-58.4% (active),23%,-4.78% (active),20%,17.6%,-19% (active),32.5%,,6.88% (active),38.9%,10.7%,7.17% (active),
